Compound activity: PubChem, Sanford-Burnham Center for Chemical Genomics
Pyk2 oligo antag: antagonists of human Pyk2 oligomerization; z-score (the deposit names both 25 µM and 10 µM); hit rate 0.83% among 99,000; Q293 cells, Pyk2 FERM NanoBiT luminescence; hits give low values;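 active = Z-score of -3 or lower, scaled per plate to the spread of control and sample wells; inactive = z-score above -3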;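 also: negative z-score means lost luminescence so less FERM oligomerization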
CYP2C9 inh: human CYP2C9 inhibition. hit rate 20% among 96,000. inhibition, % at 5 µM. P11712. AID 777. CYP2C9 Supersomes, luciferin-H conversion, luminescence;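 active = blocking of liver enzyme CYP2C9 beyond about 50% at 5 µM, limit read from the data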
CYP2C19 act: cytochrome P450 2C19 (human) activation | P33261 | recombinant CYP2C19, luciferin-H EGE luminescence; hits give high values; 0 = fully inhibited enzyme, 1 = untreated enzyme | activation factor at 5 µM | 96,000 tested, under 10 active | AID 1025;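 active = activation factor of at least 2 at 5 µM in the primary screen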;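 also: 0 = wells with 2.5 mM tranylcypromine and 1 = vehicle-only wells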
Target sequence (P33261 whole entry, looked up): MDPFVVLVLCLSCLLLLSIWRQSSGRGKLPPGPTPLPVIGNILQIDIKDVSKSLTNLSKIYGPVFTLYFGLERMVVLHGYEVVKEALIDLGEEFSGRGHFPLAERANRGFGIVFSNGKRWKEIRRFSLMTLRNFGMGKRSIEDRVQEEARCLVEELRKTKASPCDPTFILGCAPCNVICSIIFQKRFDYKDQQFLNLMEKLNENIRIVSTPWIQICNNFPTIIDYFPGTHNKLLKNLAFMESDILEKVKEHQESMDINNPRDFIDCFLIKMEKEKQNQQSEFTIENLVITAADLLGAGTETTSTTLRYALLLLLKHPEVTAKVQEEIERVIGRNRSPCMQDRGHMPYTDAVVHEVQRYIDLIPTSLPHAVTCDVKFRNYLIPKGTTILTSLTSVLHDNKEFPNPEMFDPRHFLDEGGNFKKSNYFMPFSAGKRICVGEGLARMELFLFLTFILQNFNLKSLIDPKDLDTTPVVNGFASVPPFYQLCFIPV
CYP2C9 act: increases human cytochrome P450 2C9 activity; P11712; recombinant CYP2C9, luciferin-H conversion, luminescence; hits give high values; factor 1 = untreated enzyme, 0 = blocked; activation factor at 5 µM; hit rate 1.4% among 96,000; AID 1024;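 active = activation factor of 2 or more for CYP2C9 at a 5 µM dose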;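 also: 0 = sulfaphenazole-blocked wells and 1 = vehicle-only wells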
CYP2C19 inh: blocks human cytochrome P450 2C19 | CYP2C19 Supersomes, luciferin-H EGE luminescence, 30 min | AID 778 | hit rate 21% among 96,000 | P33261 | inhibition, % at 5 µM;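 active = CYP2C19 inhibition above a set limit at 5 µM in the primary screen, cut at about 50% in these data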;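 also: plate controls were negative control wells for no effect and 2.5 mM tranylcypromine positive control for full effect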
An asterisk follows results filed as active; · = not tested or not shown. Sampled rows, rich in hits. Any-hit rate of the full collection: about 28%.

SMILES	Pyk2 oligo antag	CYP2C9 inh	CYP2C19 act	CYP2C9 act	CYP2C19 inh
COC(=O)/C(=C/c1c[nH]c2ccccc12)[N+](=O)[O-]	0.02	-15.6	1	1.2	-3.4
Cc1ccc(N(CC(N)=O)C2SC(=O)N(Cc3ccccc3)C2=O)cc1 (stereo unspecified)	-0.03	-0.4	0.6	1	41.9
CC1(C(=O)NC2CCCCCC2)CCC(=O)N1Cc1ccc2c(c1)OCO2 (stereo unspecified)	0.16	-4.9	0.9	1	9.3
O=C(NC1CS(=O)(=O)CC1NCc1ccco1)c1ccccc1 (stereo unspecified)	0.22	10.5	0.7	0.9	26.2
O=C(NC1(C(F)(F)F)C(=O)Nc2c1c(=O)[nH]c(=O)n2-c1ccccc1)c1ccncc1 (stereo unspecified)	0.03	·	·	·	·
CCOC(=O)c1nc2cc3n(c(C)c-2c1C)C(C)C(CC)=C3C (stereo unspecified)	0.07	·	·	·	·
NC(=O)C1CCN(S(=O)(=O)c2cccc(C(=O)O)c2)CC1	0.37	0.6	1	1	-2.5
CCN(CC)c1ccc(NC(=O)c2cncc(Br)c2)cc1	0.24	-25.6	1.1	1.3	-9.4
O=S(=O)(NCc1cn2ccccc2n1)c1cc(F)ccc1F	2.37	·	·	·	·
COCCOC(=O)C1=C(C)NC(=O)NC1c1c(F)cccc1Cl (stereo unspecified)	0.09	-2.5	0.7	1	29.5
CC(C)OC(=O)c1c(F)c(F)c(N2CCOCC2)c(F)c1F	-0.85	-1.9	0.5	1	50.8*
CC(=O)OC1(C(F)(F)F)Oc2ccccc2NC1=O (stereo unspecified)	-0.86	15.6	0.5	0.8	53.2*
Cc1nn(-c2ccccc2)c2c1C1(C(=O)N3c4c(cccc41)C(C)CC3(C)C)C(C#N)=C(N)O2 (stereo unspecified)	-2.2	97.1*	0.2	0	75.8*
O=c1c2ccccc2nc(COc2ccccc2)n1/N=C/c1ccco1	-0.68	78.8*	0.4	0.2	62.0*
Cc1c(C#N)c2ncnc(N)c2n1-c1ccccc1	0.66	15.7	0.8	0.8	15.0
Cc1nc2cc(-c3cccc(F)c3)nn2c(N2CCN(C(=O)c3ccco3)CC2)c1C	0.61	4.3	0.9	1	7.0
N=c1c2c3c(sc2ncn1CCCO)CCCC3	0.12	17.3	1	0.8	-3.9
NC(=O)c1c(NC(=O)CSc2nnc(-c3ccccc3)n2CC2CCCO2)sc2c1CCC2 (stereo unspecified)	-0.08	91.2*	0.2	0.1	80.5*
COc1cccc(NC(=O)CNC(=O)c2ccccc2)c1	0.31	45.7	0.5	0.5	50.5*
O=C(Cn1nc(-c2ccccc2)ccc1=O)NCc1ccc2c(c1)OCO2	1.57	33.1	0.8	0.7	23.1
CC1CCN(C(=O)Cn2c(=O)n(Cc3ccc4c(c3)OCO4)c(=O)c3ccccc32)CC1	0.38	53.6*	0.8	0.5	22.1
O=C(CSC1=NCCS1)Nc1nc2c(s1)CCCC2	0.62	22.6	1	0.8	-0.2
Cc1cc2ccccc2n1CCNC(=O)c1ccc(S(=O)(=O)N2CCCCC2)cc1	·	90.1*	0.7	0.1	33.8
CCOc1ccc2nc(NC(=O)c3cnccn3)sc2c1	-0.35	-10.1	1.1	1.1	-8.2
O=C(CCSCCc1ccccn1)Nc1ccc(Cl)cn1	-0.18	23.6	0.8	0.8	23.5
SMILES	Pyk2 oligo antag	CYP2C9 inh	CYP2C19 act	CYP2C9 act	CYP2C19 inh
Cc1ccnc(N2C(=O)c3ccccc3C2O)c1 (stereo unspecified)	·	14.4	0.5	0.9	50.0*
Clc1cccc(-c2nc(-c3ccccn3)no2)c1	-0.76	32.9	0.5	0.7	51.4*
COc1cc(SC)ccc1C(=O)N(C)Cc1ccccc1	-1.31	-38.0	0	1.4	97.5*
Cn1cc(S(=O)(=O)NCc2ccco2)c(=O)n(C)c1=O	·	-16.5	1	1.2	2.4
Cc1cc(C)c(OCCCCCNCCO)c(C)c1	0.23	86.9*	0.8	0.1	24.3
CCOc1cccc(C2C(C(=O)c3ccco3)=C(O)C(=O)N2Cc2ccncc2)c1 (stereo unspecified)	1.39	22.5	1.1	0.8	-12.7
O=C(NCc1ccco1)c1sc(=S)n2c1[nH]c(=O)c1ccccc12	0.82	98.8*	0.7	0	29.2
CN(C)S(=O)(=O)N1CCc2ccccc2C1	0.91	-135.9	0.3	2.4*	65.9*
CC(=O)CCc1ccc(OCCCCn2cncn2)cc1	0.11	24.4	0.5	0.8	46.6
CCCn1c(SCC(=O)NCCc2ccccc2)nnc1-c1ccccn1	0.18	55.6*	0.4	0.4	55.6*
CC(C)N(C(=O)CSc1nc2ccccc2n1Cc1ccccc1)C(C)C	-0.07	·	·	·	·
C(=N\n1cnnc1)/c1cn(-c2cccs2)nc1-c1ccccc1	-0.53	70.5*	0.2	0.3	81.2*
CCOc1cc(C=O)ccc1OCCSc1ccc(C)cc1	-0.84	69.7*	0.2	0.3	76.7*
Cc1ccc(C)c(-c2nnc(OCC(=O)Nc3cc(C)on3)c3ccccc23)c1	-1.31	94.7*	0.2	0.1	75.9*
O=c1[nH]c(=O)n(Cc2ccco2)c2c1C(C(F)(F)F)(C(F)(F)F)N=C(Cc1ccccc1)N2	-3.68*	76.5*	0.7	0.2	33.2
Cc1noc(C)c1COc1ccc(C(=O)OCC(=O)Nc2ccc3c(c2)OCO3)cc1	1.39	22.5	0.9	0.8	8.4
CN1CCN(S(=O)(=O)c2ccc3c4c(cccc24)C(=O)N3)CC1	·	-87.9	0.4	1.9	55.1*
CCCCC(CC)CNC(=O)C1C2C=CC(C2)C1C(=O)O (stereo unspecified)	0.02	5.0	1	0.9	4.8
Cc1ccc(C)c(N2CCN(C(=O)CN(C)S(=O)(=O)c3cnc[nH]3)CC2)c1	-0.42	99.5*	0.1	0	92.0*
CCOc1ccc(NCc2cc3c(C(C)(C)C)nn(-c4ccccc4)c3[nH]c2=O)cc1	-1.44	58.7*	0.8	0.4	15.4
Cc1c(C(N)=O)sc2ncn(CC(=O)N3CCC(C)CC3)c(=O)c12	1.11	77.0*	0.8	0.2	16.4
c1ccc2[nH]c(N3CCOCC3)nc2c1	0.27	-24.2	1.2	1.2	-15.5
CC1=NCCN1S(=O)(=O)c1cc(Cl)ccc1Cl	0.01	-178.1	0.5	2.8*	50.9*
CCOC(=O)CNC(=O)c1ccccc1Br	0.48	-11.0	1	1.1	-2.7
CC1(C)CC(O)C(C)(C)N1O (stereo unspecified)	0.6	-9.7	0.8	1.1	23.7
COc1nc(Nc2ccc3c(c2)OCO3)nc(OC)n1	·	67.9*	0.5	0.3	48.8
